# Results published in PubChem BioAssay (NCI).
# “And” between values parts separate entries of the source, which are not always exact repeats. Identical values can stand only once. About 83,000 compounds went through this panel and 20% of them were active in at least one assay; those are over-represented in the sample as a whole.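 Cells were grown in 96-well plates and exposed to the test compound at a single concentration for 48 hours; results are reported as percent growth, with values below 10 considered active.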 The source made the active and inactive calls.
# Key:
# Assay in all cases: NCI-60 one-dose screen, 48 h (100 = growth as untreated, 0 = no growth, -100 = all killed)
# Details in all cases: 10 µM unless noted
# UACC-62 melanoma = test system: UACC-62 melanoma
# TK-10 renal = test system: TK-10 renal
# SNB-75 CNS = test system: SNB-75 CNS
# SNB-19 CNS = test system: SNB-19 CNS
# U251 CNS = test system: U251 CNS
# PC-3 prostate = test system: PC-3 prostate
# SK-MEL-28 melanoma = test system: SK-MEL-28 melanoma
# SK-MEL-2 melanoma = test system: SK-MEL-2 melanoma
# SN12C renal = test system: SN12C renal
# UO-31 renal = test system: UO-31 renal
# ACHN renal = test system: ACHN renal
# CAKI-1 renal = test system: CAKI-1 renal
# A498 renal = test system: A498 renal
# CCRF-CEM leukemia = test system: CCRF-CEM leukemia
# MOLT-4 leukemia = test system: MOLT-4 leukemia
# LOX IMVI melanoma = test system: LOX IMVI melanoma
# EKVX NSCLC = test system: EKVX NSCLC
smiles,measurement,setting,value
CC1OC(OC2C(O[C@H]3CC[C@@]4(C)C(=CC[C@H]5[C@@H]6C[C@@H]7O[C@]8(CC[C@H](C)CN8)[C@@H](C)[C@@H]7[C@@]6(C)CC[C@@H]54)C3)OC(CO)C(O)C2OC2OC(CO)C(O)C(O)C2O)C(O)C(O)C1O (stereo not given in full),growth,UACC-62 melanoma,96.6% [100 µM] (inactive) and -100% [100 µM] (active)
same,growth,TK-10 renal,95.2% [100 µM] (inactive) and -95% [100 µM] (active)
CCOc1cc2c(cc1O)C(=O)C[C@@H]1[C@@H]2CC[C@]2(C)[C@@H](O)CC[C@@H]12,growth,UACC-62 melanoma,13.5% [100 µM] (inactive) and 0.709% [100 µM] (active)
same,growth,TK-10 renal,38.8% [100 µM] (inactive) and -2.4% [100 µM] (active)
CC(C)(C)c1cc(C2COC(=O)COCC(=O)OCCOCCOCCO2)cc(C(C)(C)C)c1O (stereo not given),growth,UACC-62 melanoma,-51.5% [100 µM] (active) and -100% [100 µM] (active)
same,growth,TK-10 renal,-74.5% [100 µM] (active) and -100% [100 µM] (active)
CC(C)(C)N/N=C(\C(=O)Nc1ccc([N+](=O)[O-])cc1[N+](=O)[O-])c1nc2ccc([N+](=O)[O-])cc2[nH]c1=O,growth,UACC-62 melanoma,54.2% [100 µM] (inactive) and 17.5% [100 µM] (inactive)
same,growth,TK-10 renal,97.2% [100 µM] (inactive) and 67.6% [100 µM] (inactive)
O=[N+]([O-])c1cccc(-c2ncnc(-c3cccc([N+](=O)[O-])c3)n2)c1,growth,UACC-62 melanoma,53.2% [100 µM] (inactive) and 0.549% [100 µM] (active)
same,growth,TK-10 renal,38.8% [100 µM] (inactive) and -100% [100 µM] (active)
C#CCn1c2c(c3ccccc3c1=O)C(=O)c1ccccc1-2,growth,UACC-62 melanoma,16% [100 µM] (inactive) and -100% [100 µM] (active)
same,growth,TK-10 renal,17.2% [100 µM] (inactive) and -69.9% [100 µM] (active)
NC(=O)c1cc(I)ccc1NC(=O)COc1ccc(Cl)cc1Cl,growth,SNB-75 CNS,113% (inactive)
same,growth,SNB-19 CNS,98.7% (inactive)
same,growth,U251 CNS,89.5% (inactive)
same,growth,PC-3 prostate,86.4% (inactive)
same,growth,UACC-62 melanoma,83.1% (inactive)
same,growth,SK-MEL-28 melanoma,99.3% (inactive)
same,growth,SK-MEL-2 melanoma,79.2% (inactive)
same,growth,SN12C renal,103% (inactive)
same,growth,UO-31 renal,83.3% (inactive)
same,growth,ACHN renal,99% (inactive)
same,growth,CAKI-1 renal,88.8% (inactive)
same,growth,A498 renal,73.9% (inactive)
same,growth,CCRF-CEM leukemia,81.6% (inactive)
same,growth,MOLT-4 leukemia,80.5% (inactive)
N#CC1=C(N)OC(c2cccc([N+](=O)[O-])c2)C1(C#N)C#N (stereo not given),growth,UACC-62 melanoma,-52.1% [100 µM] (active) and -93.7% [100 µM] (active)
same,growth,TK-10 renal,-66.6% [100 µM] (active) and -87.5% [100 µM] (active)
COc1cc(C2CC(=O)Nc3c2ccc2ccccc32)cc(Br)c1OC (stereo not given),growth,SNB-75 CNS,-18.6% (active)
same,growth,SNB-19 CNS,39% (inactive)
same,growth,U251 CNS,18.6% (inactive)
same,growth,PC-3 prostate,15.2% (inactive)
same,growth,UACC-62 melanoma,12.1% (inactive)
same,growth,LOX IMVI melanoma,25.1% (inactive)
same,growth,SK-MEL-28 melanoma,43.6% (inactive)
same,growth,SK-MEL-2 melanoma,8.51% (active)
same,growth,EKVX NSCLC,38.9% (inactive)
same,growth,SN12C renal,50.2% (inactive)
same,growth,UO-31 renal,27.2% (inactive)
same,growth,TK-10 renal,34.4% (inactive)
same,growth,ACHN renal,45.9% (inactive)
same,growth,CAKI-1 renal,27.1% (inactive)
same,growth,A498 renal,7.93% (active)
same,growth,CCRF-CEM leukemia,-25.7% (active)
same,growth,MOLT-4 leukemia,10.6% (inactive)
NNC1=N/C(=C\c2ccco2)C(Cl)=N1,growth,UACC-62 melanoma,10.8% [100 µM] (inactive) and -100% [100 µM] (active)
same,growth,TK-10 renal,67% [100 µM] (inactive) and 2.87% [100 µM] (active)
Cc1ccnc2[nH]c(-c3ccc(F)cc3)cc(=O)c12,growth,UACC-62 melanoma,-5.39% [100 µM] (active) and -36.2% [100 µM] (active)
same,growth,TK-10 renal,66.3% [100 µM] (inactive) and 16.9% [100 µM] (inactive)
CCOc1cc2c(cc1O)/C(=N\N)C[C@@H]1[C@@H]2CC[C@]2(C)[C@@H](O)CC[C@@H]12,growth,UACC-62 melanoma,17.1% [100 µM] (inactive) and -96.8% [100 µM] (active)
same,growth,TK-10 renal,36.7% [100 µM] (inactive) and -97% [100 µM] (active)
CC(=O)Nc1c(C)cc2c(nc3n2CCC3OC(C)=O)c1[N+](=O)[O-] (stereo not given),growth,UACC-62 melanoma,134% [100 µM] (inactive) and 108% [100 µM] (inactive)
same,growth,TK-10 renal,120% [100 µM] (inactive) and 104% [100 µM] (inactive)
COc1ccc2c3c(c(=O)n(C)c2c1OC)C=CC(C)(C)O3,growth,UACC-62 melanoma,0.949% [100 µM] (active) and 6.15% [100 µM] (active)
same,growth,TK-10 renal,8.86% [100 µM] (active) and 15% [100 µM] (inactive)
